Assay in all cases: cell viability relative to vehicle control; higher = less cytotoxic
Holding throughout (settings): 10 µM

Assay [1] relates to K562. The gist of the method: (§1)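 After removal of identity-inconsistent compounds, the Selleck bioactive, kinase and epigenetic probe libraries were screened on CRISPR-edited mutant clones and isogenic wild-type clones of four leukaemia lines. Plates were 384-well, each well holding 2000 cells in 50 µL medium and receiving a single 10 µM acoustically dispensed dose. CellTiter-Glo luminescence was read 48 h later, after the supernatant was taken off. Genedata Screener was used to express viability as percent of the on-plate vehicle control.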

Assay [2] has as its system MARIMO. The gist of the method: as §1
Assay [3] deals with MOLM14. The essentials: as §1
The test system of assay [4] is OCI-AML2. The gist of the method:
as §1

Several values for one entry are separate records, joined by “and”; a condition that tells them apart may be missing. Equal entries are not always repeated.

Usually cell viability stands for a read-out of living cells in per cent, often relative to untreated cells.

For `Nc1nc(=S)c2ncn([C@H]3C[C@H](O)[C@@H](CO)O3)c2[nH]1`, the cell viability is 29.9% and 33.4% in assay [1] (SRSF2 genotype: SRSF2 P95H/wt); 29.9% in assay [1] (SRSF2 genotype: SRSF2 wt/wt); 56.1% in assay [2] (SRSF2 genotype: SRSF2 P95H/wt); 44.8% in assay [2] (SRSF2 genotype: SRSF2 wt/wt); 44.1% in assay [3] (SRSF2 genotype: SRSF2 P95H/wt); 31.7% in assay [3] (SRSF2 genotype: SRSF2 wt/wt). Besides, the cell viability was determined as 22.8% in assay [4] (SRSF2 genotype: P95H/wt) and 27.8% in assay [4] (SRSF2 genotype: wt/wt).
For the compound `Nc1nc2c(ncn2COC(CO)CO)c(=O)[nH]1` [Ganciclovir], the cell viability is 105% and 99.9% in assay [1] (SRSF2 genotype: SRSF2 P95H/wt); 106% in assay [1] (SRSF2 genotype: SRSF2 wt/wt); 100% in assay [2] (SRSF2 genotype: SRSF2 P95H/wt); 108% in assay [2] (SRSF2 genotype: SRSF2 wt/wt); 112% in assay [3] (SRSF2 genotype: SRSF2 P95H/wt); 104% in assay [3] (SRSF2 genotype: SRSF2 wt/wt). The cell viability in assay [4] (SRSF2 genotype: P95H/wt) was 91.1%; in assay [4] (SRSF2 genotype: wt/wt), 104%.
On to `Cc1ccn[nH]1` [3-Methylpyrazole], for which the cell viability in assay [1] (SRSF2 genotype: SRSF2 P95H/wt) is 112% and 104%; in assay [1] (SRSF2 genotype: SRSF2 wt/wt), 103%; in assay [2] (SRSF2 genotype: SRSF2 P95H/wt), 107%; in assay [2] (SRSF2 genotype: SRSF2 wt/wt) it was 110%; in assay [3] (SRSF2 genotype: SRSF2 P95H/wt) it was 99.3%; in assay [3] (SRSF2 genotype: SRSF2 wt/wt), 105%. In addition, the cell viability in assay [4] (SRSF2 genotype: P95H/wt) was 95.4%; in assay [4] (SRSF2 genotype: wt/wt) it was 106%.

The values above are taken from the supplement of paper PMC10981050.
